Laboratory results from PubChem BioAssay (Tox21).
The source made the active and inactive calls. Calls come from the whole dose curve; as a rule, active = well fitted activation curve with a large enough effect in the repeat runs; inconclusive = weak or mixed curves; inactive = flat fitted curve, though single readings scatter.

Assay: A CellTox Green Cytotoxicity Assay to monitor cytotoxicity in HepG2 cells - 0 hour (AID 1224882); note: nearly all actives have a fitted effect of over 35% in size
Conditions: CellTox Green fluorescence; series mostly up to 76.8 µM; cytotoxicity: at the top concentration
Source text: National Center for Advancing Translational Sciences [NCATS]
NIH Chemical Genomics Center [NCGC]
U.S. Environmental Protection Agency [EPA]
National Institutes of Environmental Health Sciences [NIEHS]
National Toxicology Program [NTP]
Cell-based models are critical for drug discovery. Determining the natural cytotoxic effects resulting from test compounds is an essential research activity. A CellTox Green Cytotoxicity Assay to monitor cytotoxicity in real time of continues cell culture during 40 hours of the compound treatment was used to screen Tox21 10K library compounds in HepG2 cells. CellTox Green Cytotoxicity Assay is a nonlytic, homogeneous, biofluorescent method to measure cytotoxicity in cell culture after experimental manipulation. The assay system uses a proprietary asymmetric cyanine dye that is excluded from viable cells but preferentially stains the dead cell's DNA. […] Viable cells produce no appreciable increases in fluorescence. Therefore, the fluorescence signal produced by the binding interaction with dead cell DNA is proportional to cytotoxicity.
The mixture of HepG2 cell suspension and reagents were dispensed at 600cells/6 ul/well in 1536-well tissue culture treated black solid bottom plates using a Multidrop dispenser. After the assay plates were incubated at a 37 C/5% CO2 incubator for 5 hours, 23 nL of compounds dissolved in DMSO, positive and negative controls was transferred to the assay plate by a pintool work station. The plates were incubated at 37 C for 40 hours. The fluorescence intensity were measured at 0h, 8h, 16h, 24h, 32h and 40h time points using ViewLux plate reader during compound treatment.
% is set by controls: 0 for no effect and ±100 for the full control effect.

With C=Cc1ccc(C=C)cc1 as the molecule, how does the “cytotoxicity” value read?
Its value is -7.31% (inactive).

Which “cytotoxicity” value does the source give for O=[N+]([O-])c1cccc(I)c1 here?
Its value is -1.18% (inactive).

With O=C(Nc1ccc2c(c1)Cc1ccccc1-2)C(F)(F)F as the molecule, how does the “cytotoxicity” value read?
The value was -5.47% (inactive).

With CC(C)(Cc1c[nH]c2ccccc12)NCC(O)COc1ccccc1C#N (stereo not given) as the molecule, how does the “cytotoxicity” value read?
Its value is 1.31% [at 35.3 µM] (inactive).

For CCCC1CCOC(C)S1 (stereo not given), which “cytotoxicity” value is on record?
Its value is 1.82% (inactive).

With CC(C)C[C@H](NC(=O)[C@H](Cc1ccccc1)NC(=O)c1cnccn1)B(O)O as the molecule, how does the “cytotoxicity” value read?
Its value is 10% [at 35.3 µM] (inactive).

For CCCc1ccc(OC)cc1, which “cytotoxicity” value is on record?
Its value is 0.62% (inactive).

With CC1(C)CC(=O)CC(C)(C)N1 as the molecule, how does the “cytotoxicity” value read?
Its value is -0.897% (inactive).

With CC(C)(C)c1cc(C=O)cc(C(C)(C)C)c1O as the molecule, how does the “cytotoxicity” value read?
The value was -3.04% [at 35.3 µM] (inactive).

For [O-][n+]1ccc(Cl)cc1, which “cytotoxicity” value is on record?
Its value is -4.04% (inactive).

With CC(C)CC(C)(C)C as the molecule, how does the “cytotoxicity” value read?
Its value is -6.72% (inactive).

With Cc1c(-c2cccnc2)c2ccccc2n1CCCCC(=O)O as the molecule, how does the “cytotoxicity” value read?
The value was 1.6% (inactive).

For COc1ccc(C(=O)Nc2ccccc2)cc1[N+](=O)[O-], which “cytotoxicity” value is on record?
Its value is -0.214% (inactive).

For COC(=O)/C=C/C(C)=C\C=C\C(C)=C\C=C\C=C(C)\C=C\C=C(C)\C=C\C(=O)O, which “cytotoxicity” value is on record?
Its value is 2.71% (inactive).

Which “cytotoxicity” value does the source give for O=C(O)c1cccc(C(=O)O)c1C(=O)O here?
Its value is 0.436% (inactive).

For CCCCCCC/C=C/C=O, which “cytotoxicity” value is on record?
The value was -1.45% (inactive).

For COc1ccc(/C(C)=C/C(=O)O)c(OC)c1, which “cytotoxicity” value is on record?
Its value is -16.4% [at 35.3 µM] (inactive).

Which “cytotoxicity” value does the source give for Oc1ccc(Oc2ccccc2)cc1 here?
Its value is 5.56% (inactive).

Which “cytotoxicity” value does the source give for CCc1c(C)[nH]c2c1C(=O)C(CN1CCOCC1)CC2 (stereo not given) here?
Its value is -2.23% [at 35.3 µM] (inactive).

For COc1ccc(/C=C/S(=O)(=O)NC(=O)c2ccc(C)cc2Cl)cc1, which “cytotoxicity” value is on record?
The value was -0.133% (inactive).

Which “cytotoxicity” value does the source give for O=C(O)c1c2ccccc2cc2ccccc12 here?
Its value is -2.95% (inactive).

With CO[C@@H]1COCC[C@@H]1N[C@@H]1CC[C@@](C(=O)N2CCc3ncc(C(F)(F)F)cc3C2)(C(C)C)C1 as the molecule, how does the “cytotoxicity” value read?
The value was 2.88% (inactive).

Which “cytotoxicity” value does the source give for CC(=O)CC/C=C(\C)CC/C=C(\C)CC/C=C(\C)CCC=C(C)C here?
The value was -2.55% [at 35.3 µM] (inactive).

With OCCCO as the molecule, how does the “cytotoxicity” value read?
Its value is -0.517% (inactive).

For CC(C)CCCCCOC(=O)CS, which “cytotoxicity” value is on record?
The value was 4.94% (inactive).

With CCC(=O)O[C@]1(C(=O)COC)[C@@H](C)C[C@H]2[C@@H]3CCC4=CC(=O)C=C[C@]4(C)C3(F)[C@@H](O)C[C@@]21C (stereo not given in full) as the molecule, how does the “cytotoxicity” value read?
Its value is -2.47% [at 35.3 µM] (inactive).

With CC(CC(C#N)(c1ccccc1)C(C)C)N(C)C (stereo not given) as the molecule, how does the “cytotoxicity” value read?
Its value is -0.838% [at 35.3 µM] (inactive).

For Cc1c(Cl)cccc1Nc1ccccc1C(=O)O, which “cytotoxicity” value is on record?
Its value is -0.495% [at 35.3 µM] (inactive).

Which “cytotoxicity” value does the source give for O=C1c2ccccc2C(=O)c2c1ccc(O)c2O here?
The value was 1.28% [at 35.3 µM] (inactive).

With CCCCOC(=O)CC#N as the molecule, how does the “cytotoxicity” value read?
The value was 1.64% (inactive).

Which “cytotoxicity” value does the source give for CCc1ccc(C(=O)C(C)CN2CCCCC2)cc1 (stereo not given) here?
The value was -0.0961% [at 35.3 µM] (inactive).

Which cytotoxicity does the source give for c1ccc(-c2ccc(-c3ccccc3)cc2)cc1 here?
The cytotoxicity was 0.432% [at 15.8 µM] (inactive).

For CCCCCCCCCCCCCCCCC(=O)O, which “cytotoxicity” value is on record?
Its value is 2.19% [at 35.3 µM] (inactive).

Which “cytotoxicity” value does the source give for COc1ccc(C(=O)c2ccc(C)cc2)c(O)c1 here?
Its value is -0.422% (inactive).

For O=C(c1ccc(Cl)cc1)c1ccc(Cl)cc1, which “cytotoxicity” value is on record?
Its value is 2.86% (inactive).

For COc1cc(C)c(Cc2cnc(N)nc2N)cc1OC, which “cytotoxicity” value is on record?
Its value is -5.63% [at 35.3 µM] (inactive).

For O=C(O)c1ccccc1[N+](=O)[O-], which “cytotoxicity” value is on record?
Its value is -0.0262% (inactive).

For CCCCCCCCCCCC(=O)OCC, which “cytotoxicity” value is on record?
Its value is 1.45% (inactive).

With CC[C@H](NC(C)C)[C@H](O)c1ccc(O)c2[nH]c(=O)ccc12 as the molecule, how does the “cytotoxicity” value read?
The value was -2.55% [at 35.3 µM] (inactive).

With OCCc1ccncc1 as the molecule, how does the “cytotoxicity” value read?
The value was -13.3% (inactive).
